OPRM1-OPRD1 ag: agonists of OPRM1-OPRD1 heterodimerization, primary screen, cell-based, luminescence | cells | 340,000 compounds, 0.3% hits | activation, % at 9.3 µM | AID 504326, 2011; in the data active = activation above about 18%
HTR5A ag: HTR5A agonists in luminescence cell assay, primary screen, counter-screen for OPRM1-OPRD1 heterodimer agonist project, full-deck HTS; 340,000 compounds, 0.61% hits; cell-based; AID 504692, 2011; 5-hydroxytryptamine receptor 5A (Homo sapiens), P47898; activation, % at 9.3 µM; in the data active = activation mostly above about 9.5%, no sharp cut-off; inactive = mostly below about 7.6%
Target sequence (P47898 whole entry, looked up): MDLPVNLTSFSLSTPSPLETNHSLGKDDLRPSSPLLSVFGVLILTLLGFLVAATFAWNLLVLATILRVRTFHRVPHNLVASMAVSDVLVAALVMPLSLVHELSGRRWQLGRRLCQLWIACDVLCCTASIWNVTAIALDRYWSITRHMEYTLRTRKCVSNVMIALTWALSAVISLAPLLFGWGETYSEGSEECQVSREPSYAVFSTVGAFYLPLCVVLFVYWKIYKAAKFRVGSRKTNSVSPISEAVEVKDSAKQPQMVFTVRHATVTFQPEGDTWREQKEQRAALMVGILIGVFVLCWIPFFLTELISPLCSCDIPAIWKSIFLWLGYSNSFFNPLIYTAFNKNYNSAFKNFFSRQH
HTR5A inv ag: HTR5A inverse agonists in luminescence cell assay, primary screen, counter-screen for OPRM1-OPRD1 heterodimer inverse agonist project, full-deck HTS; 5-hydroxytryptamine receptor 5A (Homo sapiens), P47898; AID 504634, 2011; 340,000 compounds, 0.083% hits; inhibition, % at 9.3 µM; HTR5A cell line, inverse agonism; in the data active = inhibition mostly above about 23%, no sharp cut-off; inactive = mostly below about 18%
MOR-DOR inv ag-1: inverse agonists of MOR-DOR heterodimerization, primary screen, cell-based, luminescence; Mu-type opioid receptor (Homo sapiens) + Delta-type opioid receptor (Homo sapiens), …; cell-based MOR-DOR heterodimer luminescence, inverse agonism; inhibition, % at 9.3 µM; 340,000 compounds, 0.21% hits; in the data active = inhibition above about 22%, passing the limit was not always enough
OPRM1-D1 ag cf: agonists of MOR-DOR heterodimerization, confirmation, cell-based, luminescence | shares compounds with OPRM1-OPRD1 ag | cells, luminescence complementation | activation, % at 9.3 µM | 830 compounds, 45% hits; in the data active = activation above about 18%
HTR5A ag counter: HTR5A agonists in cells, counter-screen for OPRM1-OPRD1 heterodimer agonist project, cell-based, luminescence; shares compounds with OPRM1-OPRD1 ag; 830 compounds, 8% hits; AID 504905, 2011; activation, % at 9.3 µM; HTR5A agonist counterscreen; in the data active = activation above about 17%
OPRM1-D1 inv cf: inverse agonists of MOR-DOR heterodimerization, confirmation, cell-based, luminescence | shares compounds with MOR-DOR inv ag-1 | inhibition, % at 9.3 µM | 580 compounds, 20% hits | AID 504900, 2011 | cells expressing OPRM1/OPRD1 heterodimer; in the data active = inhibition above about 32%
HTR5A inv count: HTR5A inverse agonists, counter-screen for OPRM1-OPRD1 inverse agonist project, cell-based, luminescence | shares compounds with MOR-DOR inv ag-1 | HTR5A-expressing cells, inverse agonism | inhibition, % at 9.3 µM | 580 tested, under 10 active
MOR-DOR inv ag-2: inverse agonists of MOR-DOR heterodimerization, counter-screen for HTR5A inverse agonist project, cell-based, luminescence; inhibition, % at 9.3 µM; 190 tested, under 10 active; U2OS counter-screen cells, complementation luminescence; shares compounds with HTR5A inv ag
HTR5A inv conf: HTR5A inverse agonists, retest of hits, confirmation, cell-based, luminescence; inhibition, % at 9.3 µM; 190 tested, under 10 active; shares compounds with HTR5A inv ag; HTR5A-expressing cells, inverse agonism; AID 504916, 2011
Each line names hits and unclear results; the compound was inactive in the other large screens (follow-up assays come after a bar, where shown). Rows were chosen to be rich in hits. Some 1.1% of all compounds tested hit in one or more screens of this group. Unless noted, no rule for the calls is given here.

C[C@@H](C[C@@H](O)[C@H](O)C(C)(C)O)[C@@H]1CC[C@]2(C)C3=CC[C@H]4C(C)(C)C(=O)CC[C@]4(C)[C@H]3CC[C@@]12C	OPRM1-OPRD1 ag 19 | OPRM1-D1 ag cf inactive | HTR5A ag counter inactive
COc1cccc(CC(NC(C)=O)C(=O)NC2CCN(S(=O)(=O)c3ccc(NC(C)=O)cc3)CC2)c1OC (configuration not stated)	none
CCOc1ccccc1C(=O)NC(C(=O)NCCc1ccccn1)C(C)C (configuration not stated)	none
CCN(CC)c1ccc(C(=C2C=CC(=[N+](CC)CC)C=C2)c2ccc(N(CC)CC)cc2)cc1	OPRM1-OPRD1 ag 108, HTR5A inv ag 50 | OPRM1-D1 ag cf inactive | HTR5A ag counter 33 | MOR-DOR inv ag-2 inactive | HTR5A inv conf inactive
Cc1cccc(C)c1NC(=O)C(NC=O)c1ccc(Cl)cc1 (configuration not stated)	MOR-DOR inv ag-1 33 | OPRM1-D1 inv cf inactive | HTR5A inv count inactive
O=C(Nc1ccc(Cl)cc1)C1CCCN(c2ncnc3c2nc2n3CCCCC2)C1 (configuration not stated)	none
COc1ccc(N2CCN(C(=O)CCCOc3cc(=O)n(C)c4ccccc34)CC2)cc1	MOR-DOR inv ag-1 33.6 | OPRM1-D1 inv cf inactive | HTR5A inv count inactive
CC(C)CCNC(=O)CCn1nc(-c2ccc(Cl)cc2)ccc1=O	none
Cc1ccc(N2CC(C(=O)OCC(=O)c3ccc(C)c([N+](=O)[O-])c3)CC2=O)cc1 (configuration not stated)	MOR-DOR inv ag-1 52 | OPRM1-D1 inv cf inactive | HTR5A inv count inactive
O=C1C(=O)N(CCN2CCCCC2)c2ccccc21	MOR-DOR inv ag-1 72 | OPRM1-D1 inv cf 74 | HTR5A inv count inactive
O=C(CN1C(=O)C(=O)c2ccccc21)c1ccccc1	MOR-DOR inv ag-1 52 | OPRM1-D1 inv cf inactive | HTR5A inv count inactive
COc1ccc(NC(=S)Nc2nc(CC(=O)Nc3ccccc3OC)cs2)cc1	MOR-DOR inv ag-1 36 | OPRM1-D1 inv cf inactive | HTR5A inv count inactive
CC(=O)c1cccc(N=C2C(=O)Nc3ccccc32)c1	MOR-DOR inv ag-1 59 | OPRM1-D1 inv cf 37 | HTR5A inv count inactive
Cc1ccc2c(c1)C(=O)C(=O)N2c1ccc(Cl)cc1	MOR-DOR inv ag-1 58 | OPRM1-D1 inv cf inactive | HTR5A inv count inactive
Cc1oc(S(=O)(=O)N2CCOCC2)cc1C(=O)Nc1ccc(Cl)cc1	none
CN(C(=O)CSc1nnc(C2CC2)n1C1CC1)C1(C#N)CCCCC1	none
Cc1ccc(-n2c(SCC(=O)N(C)C)nnc2-c2ccco2)cc1	none
O=C(OCC(=O)c1c[nH]c2ccccc12)c1cccc([N+](=O)[O-])c1	none
O=C(O)CC(NC(=O)CCc1ccccc1)c1ccc(Cl)cc1 (configuration not stated)	none
COc1ccc(C(=O)Nc2cccc(S(=O)(=O)NC3=NCCC3)c2)cc1OC	none
CC1(C(=O)NC(=S)NNC(=O)c2ccncc2)CCCCC1	HTR5A inv ag 32.0, MOR-DOR inv ag-1 35.9
CCCCNC(=S)NNC(=O)c1cc(C2CC2)nc2ccccc12	none
COc1ccc(C2Nc3ccccc3C(=O)N2Cc2ccco2)cc1COc1ccc(F)cc1 (configuration not stated)	OPRM1-OPRD1 ag 38 | OPRM1-D1 ag cf 26 | HTR5A ag counter inactive
Cc1ccc(C(=O)COC(=O)CNC(=O)C(c2ccccc2)c2ccccc2)cc1[N+](=O)[O-]	MOR-DOR inv ag-1 66 | OPRM1-D1 inv cf 41 | HTR5A inv count inactive
Nc1nc(-c2ccccc2)c(CCCNc2ccccc2)c(=O)[nH]1	none
COc1ccc(/C=N\NC(=O)c2cc(OCC(F)(F)F)ccc2OCC(F)(F)F)cc1	none
CCOC(=O)C1=C(C)N(CCCC(=O)O)C(=O)NC1c1ccccc1OS(=O)(=O)c1ccccc1[N+](=O)[O-] (configuration not stated)	OPRM1-OPRD1 ag 55.6 | OPRM1-D1 ag cf inactive | HTR5A ag counter inactive
Cn1nnc(NC(=S)NC(=O)c2cccc3c(Br)cccc23)n1	MOR-DOR inv ag-1 33 | OPRM1-D1 inv cf inactive | HTR5A inv count inactive
O=[n+]1c2c(n([O-])c3cc(F)c(N4CCCC4)cc31)CCC2	none
CCN(c1cccc(C)c1)S(=O)(=O)c1ccc2c(c1)CCCN2C(C)=O	none
Cc1cc(C)n(C(=O)/C(C#N)=N\Nc2ccccc2[N+](=O)[O-])n1	none
Cc1c(Cl)cccc1NC(=S)NNc1ncc(C(F)(F)F)cc1Cl	MOR-DOR inv ag-1 43 | OPRM1-D1 inv cf inactive | HTR5A inv count inactive
CCc1nc(SCC(=O)NC2CC2)c2c(C)c(C)sc2n1	none
Cn1cnc([N+](=O)[O-])c1S(=O)(=O)c1cccc(Cl)c1	MOR-DOR inv ag-1 29 | OPRM1-D1 inv cf inactive | HTR5A inv count inactive
CN1C(=O)C(O)(CC(=O)c2ccccn2)c2cc(Br)ccc21 (configuration not stated)	MOR-DOR inv ag-1 74 | OPRM1-D1 inv cf inactive | HTR5A inv count inactive
CC(=O)Nc1ccc(S(=O)(=O)N2CCC(C(=O)NCCC(=O)Nc3nccs3)CC2)cc1	none
c1cc2c(cc1C1CCCCC1)c1c3n2CCCNC3CCC1 (configuration not stated)	none
CCc1nnc(N2CCN(c3ncnc4c3oc3ccccc34)CC2)s1	none
CCCCn1nc(C(=O)NCC(c2cccs2)N2CCOCC2)c2ccccc2c1=O (configuration not stated)	none
O=C(CCCn1c(=O)[nH]c2cc(Cl)ccc2c1=O)NC1CCCCCCC1	none
CC1Cc2ccccc2N1C(=O)COC(=O)c1cccnc1Cl (configuration not stated)	HTR5A ag 11
O=C1Nc2ccccc2C1=Nc1ccc2[nH]c3ccccc3c2c1	MOR-DOR inv ag-1 49 | OPRM1-D1 inv cf inactive | HTR5A inv count inactive
Cn1cccc1C(C#N)c1cccc(F)c1C#N (configuration not stated)	MOR-DOR inv ag-1 37 | OPRM1-D1 inv cf inactive | HTR5A inv count inactive

Source: PubChem BioAssay
